# According to PubChem BioAssay AID463115 (University of Pittsburgh Molecular Library Screening Center, 2010):
# About 130 (0.059%) of roughly 220,000 compounds were called active. The sample holds actives, similar compounds and a random draw of the others, so the mix is not that of the screen. No stated cut-off is given here; in the data, active means inhibition above about 25%; inactive means the rest.
# Target: Furin (Homo sapiens) (UniProt P09958)
# Test: furin protease activity blockers – biochemical, fluorescence intensity, primary screen (AID 463115)
# Conditions: purified furin, fluorogenic substrate cleavage, stronger effect = higher value; at 30 µM unless noted
# Furin (Homo sapiens), sequence (P09958 108-714 limits assumed): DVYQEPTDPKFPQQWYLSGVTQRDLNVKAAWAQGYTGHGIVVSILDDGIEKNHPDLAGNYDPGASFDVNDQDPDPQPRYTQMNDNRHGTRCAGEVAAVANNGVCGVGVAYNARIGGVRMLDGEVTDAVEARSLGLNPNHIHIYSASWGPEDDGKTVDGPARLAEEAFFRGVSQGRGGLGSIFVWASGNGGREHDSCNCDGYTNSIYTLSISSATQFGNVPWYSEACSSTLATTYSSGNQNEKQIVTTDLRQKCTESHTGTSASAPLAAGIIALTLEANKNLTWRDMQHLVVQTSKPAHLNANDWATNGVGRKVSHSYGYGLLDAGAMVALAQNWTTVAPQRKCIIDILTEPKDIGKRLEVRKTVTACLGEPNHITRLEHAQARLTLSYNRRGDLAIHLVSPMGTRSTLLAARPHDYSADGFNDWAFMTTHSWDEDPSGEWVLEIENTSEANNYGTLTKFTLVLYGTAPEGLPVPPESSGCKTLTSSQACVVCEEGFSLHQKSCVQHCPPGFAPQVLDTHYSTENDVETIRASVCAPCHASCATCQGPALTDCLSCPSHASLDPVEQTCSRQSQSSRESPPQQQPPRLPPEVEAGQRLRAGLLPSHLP
row,Compound,inhibition
1,CN(C)c1ccnc2sc3c(=O)n(-c4ccc(Cl)cc4)cnc3c12,-7.85% [at 20 µM] (inactive)
2,Cc1cc2nc(-c3ccc(NC(=O)c4cccnc4)cc3)oc2cc1C,-16% (inactive)
3,C/C(=N\Nc1nc2ccccc2[nH]1)c1cccs1,-12.4% (inactive)
4,CCc1cc(C(=O)OC)c(NC(=O)CC2Sc3ccc(C(F)(F)F)cc3NC2=O)s1 (stereo not given),-18.6% (inactive)
5,Cc1ccccc1NC(=O)Nc1ccccc1N1CCCCC1,-10.3% (inactive)
6,O=C(NC1CCN(Cc2ccccc2)CC1)c1c(F)cccc1F,-12.2% (inactive)
7,Cc1nnc(SCC(=O)NC2CCCC2)s1,-7.06% [at 20 µM] (inactive)
8,COc1ccc(C(=O)Nc2c(Cl)cc(Cl)cc2C(=O)N2CCC(C)CC2)cc1,-7.28% (inactive)
9,CCOC(=O)CCCNC(=O)COC(=O)c1cc(Br)c(Br)s1,-22.9% (inactive)
10,COc1cccc(/C=N/NC(=O)CNC(=O)c2ccc(S(=O)(=O)N3CCOCC3)cc2)c1OC,-9.37% (inactive)
11,CC1CCCC(C)N1/N=C/c1ccccc1OC(F)F (stereo not given),-34.3% (inactive)
12,CCCOn1c(-n2nc(C)cc2C)nc2ccccc2c1=O,-1.39% [at 20 µM] (inactive)
13,CSc1ccccc1-c1nnc(-c2ccc(Cl)cc2)o1,-17.9% [at 20 µM] (inactive)
14,O=C(NNc1cc(Cl)ccc1Cl)c1cccnc1Cl,-21.6% (inactive)
15,COc1ccc(CCNC(=O)C(=O)NCc2ccccc2C)cc1OC,-21% (inactive)
16,CN(C)c1ccc(/C=N/NC(=O)C(O)c2ccc(Br)cc2)cc1 (stereo not given),-19% (inactive)
17,CCN=C1S/C(=C\c2cc(Br)ccc2OCC(=O)OCC)C(=O)N1CC,-4.2% (inactive)
18,O=C1CC(Cc2ccc(Cl)cc2)C(=O)N1c1cc(Cl)ccn1 (stereo not given),7.89% (inactive)
19,CCOn1c(=O)c(=O)n(O)c2ccccc21,-4.13% (inactive)
20,CC(=O)NC(C)c1nc2ccccc2n1Cc1ccccc1F (stereo not given),29.1% [at 20 µM] (active)
21,N#Cc1ccccc1NC(=O)COc1c(Br)cc(Br)c2cccnc12,-14.7% (inactive)
22,Cn1c(SCC(=O)Nc2ccc(Cl)cc2)nc(O)cc1=O,-15% (inactive)
23,CC(C)(C)NC(=O)/C(=C/c1cccnc1)NC(=O)c1ccco1,-17% (inactive)

row,Compound,inhibition
1,CC(=O)c1sc(NC(=O)c2ccc(C)cc2)nc1C,26.4% [at 20 µM] (active)
2,O=S(=O)(NCC1CCCO1)c1cnc(Cl)c(Cl)c1 (stereo not given),-12.9% (inactive)
3,Cc1ccc(C(=O)NC(=S)Nc2ccc3[nH]c(=O)[nH]c3c2)cc1C,-13.7% (inactive)
4,CCOC(=O)/C(C#N)=C\c1c(C)cc(C)c(COC(C)=O)c1C,-3.87% [at 20 µM] (inactive)
5,CCOCN(C(=O)Cn1c(C(C)O)nc2ccccc21)c1c(C)cccc1CC (stereo not given),-22.3% [at 20 µM] (inactive)
6,CC1(C)CC(=O)C(N=Nc2ccc(S(=O)(=O)N3CCCCCC3)cc2)=C(O)C1,-26.5% (inactive)
7,Cc1ccc(C2(C(F)(F)F)N=C3Sc4cc(C)cc(C)c4N3C(=O)N2)cc1 (stereo not given),-11.5% [at 20 µM] (inactive)
8,Cc1ccc(-n2c(SCC(=O)N/N=C/C=C/c3ccccc3[N+](=O)[O-])nc3ccccc3c2=O)cc1,-14.5% (inactive)
9,CCN(CC)c1ccc(NC(=O)C2CCC(CNc3c(N4CCCC4)c(=O)c3=O)CC2)c(C)c1 (stereo not given),-28.8% (inactive)
10,CCOc1ccc(Oc2nc(C)cc(OC)n2)nn1,-13.8% (inactive)
11,O=C(/C=C/c1ccc(Cl)cc1)Nc1ccc(Br)cn1,-19.6% (inactive)
12,NC(N)=NCCCc1cn(CC(=O)N2CCNCC2)nn1,-18.6% (inactive)
13,C#CCO[C@@H]1C[C@H](n2cnc3c(=O)[nH]c(NC(=O)C(C)C)nc32)O[C@@H]1CO,-9.33% (inactive)
14,CC(NC(=O)Nc1ccccc1)C(c1cccs1)N1CCN(c2ccccc2)CC1 (stereo not given),-13.8% (inactive)
15,COc1ccc(C(=O)NC(=S)Nc2ccc(Cl)cn2)cc1OC,-15.4% (inactive)
16,O=C(Nc1ccccc1-c1nnn(CC(=O)N2CCCc3ccccc32)n1)c1cccc(Cl)c1,-12.2% [at 20 µM] (inactive)
17,CCC(C)(C)NC(=O)CN(C(=O)C(=O)Nc1ccc2c(c1)OCCO2)C(C)(C)CC,-14.5% (inactive)
18,CCCN(CCC)CC(O)COc1ccccc1C(=O)Nc1ccccc1 (stereo not given),-22.6% (inactive)
19,O=C(Nc1nccs1)C1CCN(S(=O)(=O)c2ccc(Cl)c(C(F)(F)F)c2)CC1,-14.1% [at 20 µM] (inactive)
20,COC(=O)/C=C/C(=O)NCc1ccco1,-23.2% [at 20 µM] (inactive)
21,OC(CNCC1CCCO1)Cn1c2ccc(Br)cc2c2cc(Br)ccc21 (stereo not given),31.4% [at 20 µM] (active)
22,CC(C)C(=O)NCc1cc(-c2ccc(Cl)cc2)no1,2.24% (inactive)
